Cycloheximide cs = counter-screen for Shiga toxin inhibitors: cycloheximide protein synthesis inhibition | cell reporter, cycloheximide protein synthesis inhibition counterscreen | max response, % | 300,000 compounds, 12% hits | AID 2314; in the data active means max response mostly above about 13%, no sharp cut-off; inactive means mostly below about 14%; further: read at 38.3 µM for the half of the compounds with a filed dose
Pf growth 48h = inhibits P. falciparum growth in the first generation, 48 h; 310,000 compounds, 5.9% hits; Potency, µM (titrated, usually from 28.7 µM), hits mostly inhibitors; P. falciparum luciferase growth in erythrocytes, 48 h; AID 504832
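First compound was added to culture medium, then infected red cells at 0.1% parasitemia and 2% hematocrit (final). After incubation at 37 C under 5% CO2, luciferase detection reagent was dispensed and light output recorded.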
SARS PLpro yeast = blocks SARS-CoV papain-like protease in a yeast assay. S. cerevisiae expressing SARS-CoV PLpro, growth rescue. Potency, µM (series often up to 32.9 µM), hits mostly activators. 330,000 compounds, 0.19% hits. AID 485353; calls by dose curve; further: nearly all actives have a fitted effect of over 55% in size
NS1 inh = inhibitors of influenza NS1 protein function; Potency, µM (titrated, usually from 46.1 µM); 270,000 compounds, 0.4% hits; calls by dose curve; further: actives are rising curves; nearly all actives have a fitted effect of over 50% in size
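Read-out: OD600 growth recovery of NS1-expressing budding yeast. Cells grown overnight at 30C in -URA glucose medium, washed, resuspended and diluted 1:100 in 2% galactose assay medium, pH 6.0. Same strain lacking NS1 served as positive control.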
Shiga toxin inh = blocks Shiga toxin action in Vero cells | inhibition, % at 38.7 µM | 290,000 compounds, 9.2% hits | Vero cells, Shiga toxin protein synthesis inhibition reporter; in the data active means inhibition mostly above about 28%, no sharp cut-off; inactive means mostly below about 43%
Pf growth 96h = inhibits malaria parasite growth, 96 h; Potency, µM (titrated, usually from 28.7 µM), hits mostly inhibitors; AID 504834; 320,000 compounds, 6.9% hits; P. falciparum luciferase reporter growth, 96 h
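Two-generation exposure (96 h) targets delayed-death phenotype. Reporter parasites carrying integrated firefly luciferase, in red cells at 2% hematocrit and 0.05% parasitemia final, kept at 37 C, 5% CO2; luminescence loss indicates inhibition.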
Numbers stand for hits; n = inactive; u = inconclusive; x = not tested or not shown. Hits are enriched below; roughly 21% of the tested compounds scored in any of these assays. Unless noted, the call rests on the fitted dose curve; in most records, active means well fitted inhibition curve with a large enough effect; inconclusive means small, poorly fitted or top-dose-only effect, or another doubt; inactive means no such curve, though single readings can be large or run the other way.

SMILES	Cycloheximide cs	Pf growth 48h	SARS PLpro yeast	NS1 inh	Shiga toxin inh	Pf growth 96h
CC1CCN(S(=O)(=O)c2ccc(C(=O)Nc3ccccc3-c3nc4ccccc4[nH]3)cc2)CC1	n	4.1µM	n	n	n	7.4µM
CCCSc1nc(N2CCCC2)c2c(c1C#N)CC(C)(C)OC2	n	n	n	n	n	u
CCOC(=O)C1=C(COC(=O)C(CC)Oc2ccccc2)NC(=O)NC1C (stereo not drawn)	x	n	n	x	x	n
C=CCn1c(O)c(/C(C)=N/NC(=S)Nc2ccccc2)c(=O)[nH]c1=O	27	n	n	n	60	u
Fc1cccc(CN2CCN(Cc3nc(CCc4ccccc4)no3)CC2)c1	n	n	n	n	n	10µM
C=C1CC[C@@]23CC[C@]4(C)[C@@](OC2=O)([C@@H]3C1)[C@H]1O[C@H]1C1[C@@]2(C)CC[C@H](O)C(C)(C)C2CC[C@]14C (stereo partly drawn)	x	u	n	x	x	n
CN1CCN(C(=O)c2ccc(-c3cccs3)s2)CC1	42	n	n	n	55	n
O=C(CCNS(=O)(=O)c1ccccc1)N1CCN(c2ccccc2F)CC1	n	n	n	n	n	n
CN(Cc1ccno1)Cc1cn(Cc2ccccc2)nc1-c1ccc2c(c1)OCO2	n	u	n	n	n	n
CCNC(=S)NNC(=O)c1cc(-c2cccc(OCC)c2)nc2ccccc12	14	u	n	n	n	x
CC1CCCN(S(=O)(=O)c2ccc(C(=O)Nc3ccccc3-c3nc4ccccc4[nH]3)cc2)C1 (stereo not drawn)	n	1.5µM	n	n	n	u
c1ccc(-c2nnsc2-c2nc3ccccc3[nH]2)cc1	23	n	n	n	43	n
Cc1cccc(NC(=O)CCCN=C2NS(=O)(=O)c3ccccc32)c1C	x	u	n	x	x	u
CCS(=O)(=O)Nc1cccc(C2=NN(S(C)(=O)=O)C(c3ccccc3)C2)c1 (stereo not drawn)	n	n	n	x	n	n
COC(=O)C1=C(C(=O)OC)[C@@H]2N(C)c3ccccc3[C@@]23C[C@@H](CO)N(C(=O)NCCBr)C3=N1	n	9.28µM	n	n	n	u
COc1ccc2c(c1)CCc1c(C(=O)N3CCOCC3)noc1-2	31	n	n	n	74	x
CCCCOc1ccc(-c2cc(C(=O)NNC(=S)NCC)c3ccccc3n2)cc1	n	u	n	n	n	x
CCn1c(/C=N/c2nc3ccccc3n2C)nc2ccccc21	12.9	n	n	n	n	n
CCc1ccccc1Nc1ccc(C(=O)O)cc1N	37	n	u	n	69	n
COc1ccc(CNC(=O)Oc2ccccc2)cc1Cl	n	n	n	n	n	x
Cc1ccc(-c2noc(COc3ccccc3C)n2)cc1	29	n	n	n	n	n
Nc1nc2c(-c3ccc(Br)cc3)nnn2c2ccccc12	49	n	n	n	96	n
Cc1ccc2nc(-c3ccc(SCC(=O)Nc4nnc(C)s4)nc3)[nH]c2c1	69	n	n	n	51	n
CC(C)c1ccc(N2C(=O)C(Cl)=C(N3CCOCC3)C2=O)cc1	n	n	n	n	n	n
Cc1cc(OC(C)C(=O)NNC(=O)Nc2ccc(F)cc2F)cc(C)c1Cl (stereo not drawn)	n	n	n	n	n	n
SMILES	Cycloheximide cs	Pf growth 48h	SARS PLpro yeast	NS1 inh	Shiga toxin inh	Pf growth 96h
Cc1ccc(NC(=O)CS(=O)CC(=O)Nc2ccccc2-c2ccc(C)o2)cc1 (stereo not drawn)	n	n	n	n	n	u
Cc1cc(C)c(OCC(=O)OCC(=O)NCC2CCCCC2)c(C)c1	x	n	n	x	x	n
Nc1c(C(=O)NCc2ccco2)c2nc3ccccc3nc2n1CCc1ccccc1	n	u	n	n	n	n
COC(=O)c1cc(NC(=O)C2COc3ccccc3O2)cc(C(=O)OC)c1 (stereo not drawn)	n	u	n	n	n	x
C#Cc1ccc([C@@H]2C=C(C(=O)OCC=C)O[C@H](OCC)[C@H]2CCCO)cc1	n	u	n	n	n	2.3µM
CC(C)(C)OC(=O)CN1C(=O)C(Sc2n[nH]c(-c3ccccc3)n2)CCc2ccccc21 (stereo not drawn)	n	u	n	n	n	1.5µM
Cc1ccccc1C(=O)NCC(=O)NCC1(N2CCOCC2)CCCCC1	x	n	n	x	x	n
COc1cccc(/C=N/c2nc3ccccc3n2C)c1O	19.8	n	n	n	n	n
